# Source: PubChem BioAssay AID1851 (National Center for Advancing Translational Sciences (NCATS), 2009)
# Several values for one entry are separate records, joined by “and”; a condition that tells them apart may be missing. Equal values may be shown once. The campaign covered roughly 16,000 compounds. About 5,800 (36%) were called active. Not shown: some 23% with an inconclusive outcome. The call rests on the fitted dose curve; in most records, active means well fitted curve in the direction sought with a large enough effect; inconclusive means small, poorly fitted or top-dose-only effect, or effect the other way; inactive means no such curve, though single readings can be large or run the other way. Some of the results follow. Some compounds were tested as several samples or in several runs, with calls that do not always agree.
# Biological target: Cytochrome P450 2C19 (Homo sapiens) (UniProt P33261)
# Sequence (P33261 whole entry, looked up): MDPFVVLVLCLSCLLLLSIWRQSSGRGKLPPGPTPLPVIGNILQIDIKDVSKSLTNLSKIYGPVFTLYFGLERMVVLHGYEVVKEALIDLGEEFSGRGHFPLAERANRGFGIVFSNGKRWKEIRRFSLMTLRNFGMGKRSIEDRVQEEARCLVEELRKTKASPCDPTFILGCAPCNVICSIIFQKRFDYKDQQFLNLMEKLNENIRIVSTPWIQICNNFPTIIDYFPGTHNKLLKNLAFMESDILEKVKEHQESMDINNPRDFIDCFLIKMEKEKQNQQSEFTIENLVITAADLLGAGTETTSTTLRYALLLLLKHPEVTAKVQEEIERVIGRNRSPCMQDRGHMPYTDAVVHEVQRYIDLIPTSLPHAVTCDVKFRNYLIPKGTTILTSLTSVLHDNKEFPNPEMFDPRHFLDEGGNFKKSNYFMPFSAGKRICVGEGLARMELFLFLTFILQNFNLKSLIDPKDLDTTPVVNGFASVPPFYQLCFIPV
# Assay: Cytochrome panel assay with activity outcomes
# Conditions: recombinant CYP, pro-luciferin dealkylation, luminescence, p450-cyp2c19; series mostly up to 57.1 µM
# On the % scale 0 is the no-effect control and ±100 the full control effect.
Compound,AC50,"activity, negative = inhibition"
CS(=O)(=O)N1CCC2(CC1)CN(C(=O)Nc1ccccc1)C2,inactive,
Cc1ccc(OCc2ccc(C(=O)Nc3nccs3)o2)cc1C,2.51 µM (active),
COc1cc(C(=O)NCCC(C)C)c([N+](=O)[O-])cc1OC,inactive,
CC1(C)[C@@H]2CC[C@]1(CC(=O)O)[C@H](Cl)C2,,3.64% [at 11.4 µM] (inactive)
CC(N)=NCCCC[C@H](N)C(=O)O,inactive,
NC(=O)CCCC1=NS(=O)(=O)c2ccccc2N1,inactive,
CC(C)(C)N1C(=O)[C@H]2[C@H]3[C@H](O)[C@H](O)C/C(=N/NC(=O)OCc4ccccc4)[C@@H]3CC[C@@H]2C1=O,,6.74% [at 11.4 µM] (inactive)
COc1ccc(CNc2ccnc(-c3ccc4c(c3)OCO4)n2)c(OC)c1,2.51 µM (active),
C[C@H](NC(=O)Cn1cncn1)c1ccccc1,inactive,
CCOc1cc(/C=N/NC(=O)COc2cccc(C)c2)ccc1OC(=O)c1cccs1,8.91 µM (active),
CSC(=N)N,inactive and 631 nM (active),
Cc1ccc(S(=O)(=O)N(Cc2ccccc2)c2ccccc2C(=O)NCc2ccco2)cc1,3.55 µM (active),
Cc1nc2cnc(N3CCN(C)CC3)nc2n(CCc2ccccc2)c1=O,5.01 µM (active),
Cc1nc(CN2CCCCC2)c(O)c(=O)[nH]1,,-22.5% [at 11.4 µM] (inactive)
Cc1noc(C)c1-c1nc(N2CCOCC2)c2ccccc2n1,inactive,
CC(C(=O)NC1CCCC1)N(C(=O)c1ccc(-c2ccccc2)[nH]1)c1ccccc1F (stereo unspecified),3.98 µM (active),
Cc1ccccc1NC(=O)Cn1cnc2c1c(=O)n(C)c(=O)n2C,inactive,
CCCC[P+](CCCC)(CCCC)Cc1ccc(NC(=O)[C@@H](Cc2ccc3ccccc3c2)NC(=NC2CCCCC2)NC2CCCCC2)cc1,inactive,
CO[C@@H]1COC(=O)[C@H](COCc2ccccc2)NC(=O)C/C=C\[C@@H](C)[C@H](OC)COC(=O)[C@@H](C)NC(=O)C/C=C\[C@H]1C,,5.67% [at 11.4 µM] (inactive)
Cc1ccn2cc(CSc3ccccc3N)nc2c1,2.51 µM (active),
Clc1cc2c(c(CSC3=NCN(CC4CC4)CN3)c1)OCOC2,,10.2% [at 11.4 µM] (inactive)
CCS(=O)(=O)Nc1ccc(C2=NN(C(=O)c3ccco3)C(c3ccc(C)cc3)C2)cc1 (stereo unspecified),11.2 µM (active),

Compound,AC50,"activity, negative = inhibition"
CCNC(=O)c1ccc(-n2nc(C(F)(F)F)c3c2CCCC3)cc1,5.62 µM (active),
O=C(NCCN1CCOCC1)c1ccc2ccccc2c1,7.94 µM (active),
CCOC(=O)c1ccc(Nc2nc(-c3cccnc3)nc3ccccc23)cc1,3.55 µM (active),
COc1ccccc1C(=O)NCCn1cc(SCC(=O)Nc2nnc(C)s2)c2ccccc21,8.91 µM (active),
COc1ccc(/C=N/NC(=S)NC2CCS(=O)(=O)C2)cc1OC (stereo unspecified),inactive,
CN(C)c1ccc(-c2nc(NCCc3cnc[nH]3)c3ccccc3n2)cc1,1.58 µM (active),
O=c1c(-c2cc(F)cc(F)c2)nc2cncnc2n1Cc1ccccc1Cl,1.58 µM (active),
C[C@H](O/N=C1/[C@H]2O[C@@H]2[C@@H](O)[C@H]2[C@H]1CCn1c(=O)n(-c3ccccc3)c(=O)n12)c1cn([C@H](CO)Cc2ccccc2)nn1,,20% [at 11.4 µM] (inactive) and 36.7% [at 11.4 µM] (inactive)
CCOc1ccc(CCNC(=O)CCCN2C(=O)c3ccccc3C2=O)cc1OCC,28.2 µM (active),
CC(=O)OC[C@@H]1O[C@H](CCO/N=C(\C)CCC(=O)OC[C@@H]2O[C@H](C#Cc3ccccc3)C=C[C@@H]2Oc2ccc(C)cc2)C=C[C@@H]1OC(C)=O,,-44.9% [at 11.4 µM] (inactive)
COc1cc(C)c(Br)cc1S(=O)(=O)NCc1ccccc1,4.47 µM (active),
COc1ccc(NC(=O)COC(=O)c2c(-c3ccccc3)noc2C)cc1,8.91 µM (active),
CCn1c(=O)[nH]c2ccccc2c1=O,inactive,
CCOc1ccc2ccccc2c1C(=O)N[C@@H]1C(=O)N2[C@@H]1SC(C)(C)[C@@H]2C(=O)O,inactive,
Cc1ccc(NC2=NC(c3ccccc3)n3c(nc(C)cc3=O)N2)c(C)c1 (stereo unspecified),14.1 µM (active),
CCN(CC)c1ccc2c(Cl)cc(=O)oc2c1,11.2 µM (active),
CCOC(OCC)P(=O)(O)CCCNCc1ccc(Cl)c(Cl)c1,inactive,
c1ccc(-n2cnc3cc(NCc4cccs4)ccc32)cc1,2.82 µM (active),
N[C@](CC1c2ccccc2Oc2ccccc21)(C(=O)O)[C@@H]1C[C@@H]1C(=O)O,inactive,
COCCn1c(=O)c(-c2cccc(Cl)c2)nc2cncnc21,inactive,
CO[C@]1(C2=NCCN2)COc2ccccc2O1,inactive,
CCN(CC)C(=O)CSc1nnc(-c2ccncc2)n1N,inactive,

Compound,AC50,"activity, negative = inhibition"
O=C(N/N=C1\CCCc2ccccc21)c1ccc([N+](=O)[O-])cc1Cl,4.47 µM (active),
CN1CCN(c2ncc3nc(-c4cc(F)cc(F)c4)c(=O)n(CCC#N)c3n2)CC1,inactive,
N=c1n(-c2ccccc2)c(O)cc(=O)n1-c1ccccc1,inactive,
C=CCNc1oc(/C=C/c2ccccc2)nc1C#N,4.47 µM (active),
Cc1ccc(-c2nn(-c3ccccc3)cc2CSC(=N)N)cc1,8.91 µM (active),
Cc1c(C(=O)Nc2ccc(OCc3ccccc3)cc2)cccc1[N+](=O)[O-],inactive,
Cc1cccc(-n2nnc3cnn(C)c3c2=O)c1,inactive,
O=C(CCCCCn1c(=O)[nH]c2ccsc2c1=O)NCc1ccc2c(c1)OCO2,10 µM (active),
CCC/C=C(\CCC)C(NC(=O)Cc1ccccc1)c1ccc(C(=O)OC)cc1 (stereo unspecified),2.51 µM (active),
CN1CCN(c2nc(-c3ccccc3C(F)(F)F)nc3ccccc23)CC1,inactive,
Cc1nccn1C[C@@H]1CCc2c(c3ccccc3n2C)C1=O,inactive,
O[C@H](C[C@@H]1CCCCN1)c1ccc2c(c1)oc1ccccc12,,-14.6% [at 11.4 µM] (inactive)
COc1ccccc1CNC(=O)CSc1nc2nc(C)cc(C)n2n1,10 µM (active),
Cc1nc2ccccn2c1C(=O)N/N=C/c1ccccc1[N+](=O)[O-],inactive,
c1ccc(CNc2ncncc2-c2ccc3c(c2)OCO3)cc1,0.501 µM (active),
CN(Cc1ccco1)c1cc(-c2ccccc2C(F)(F)F)ncn1,10 µM (active),
COc1ccccc1CNc1ccnc(-c2c(C)noc2C)n1,1 µM (active),
CCN(CC)c1ccc(/C=C/c2nc3ccccc3s2)cc1,2 µM (active),
O=C(Nc1ccc(Br)cc1)C1CCC(=O)N1Cc1ccccc1Cl (stereo unspecified),0.631 µM (active),
CSc1nnc(-c2ccc(Cl)cc2Cl)o1,25.1 µM (active),
CCOCC(=O)Nc1c(C(=O)Nc2ccccc2OC)oc2ccccc12,inactive,
Cc1ccc2c(c1)C(=O)[C@@]1(O)CCN(c3ccccc3)C1=N2,7.94 µM (active),
